Pol kappa inh: DNA polymerase kappa (human) inhibition; Q9UBT6; purified Pol kappa, fluorescent DNA synthesis assay, 10 min; Potency, µM (doses to about 107 µM), inactives show at the highest dose activity, negative = inhibition, hits mostly inhibitors; 400,000 tested, 0.53% active; AID 588579; also: % is scaled to controls: 0 for no effect and ±100 for the full control effect
Target sequence (Q9UBT6 whole entry, looked up): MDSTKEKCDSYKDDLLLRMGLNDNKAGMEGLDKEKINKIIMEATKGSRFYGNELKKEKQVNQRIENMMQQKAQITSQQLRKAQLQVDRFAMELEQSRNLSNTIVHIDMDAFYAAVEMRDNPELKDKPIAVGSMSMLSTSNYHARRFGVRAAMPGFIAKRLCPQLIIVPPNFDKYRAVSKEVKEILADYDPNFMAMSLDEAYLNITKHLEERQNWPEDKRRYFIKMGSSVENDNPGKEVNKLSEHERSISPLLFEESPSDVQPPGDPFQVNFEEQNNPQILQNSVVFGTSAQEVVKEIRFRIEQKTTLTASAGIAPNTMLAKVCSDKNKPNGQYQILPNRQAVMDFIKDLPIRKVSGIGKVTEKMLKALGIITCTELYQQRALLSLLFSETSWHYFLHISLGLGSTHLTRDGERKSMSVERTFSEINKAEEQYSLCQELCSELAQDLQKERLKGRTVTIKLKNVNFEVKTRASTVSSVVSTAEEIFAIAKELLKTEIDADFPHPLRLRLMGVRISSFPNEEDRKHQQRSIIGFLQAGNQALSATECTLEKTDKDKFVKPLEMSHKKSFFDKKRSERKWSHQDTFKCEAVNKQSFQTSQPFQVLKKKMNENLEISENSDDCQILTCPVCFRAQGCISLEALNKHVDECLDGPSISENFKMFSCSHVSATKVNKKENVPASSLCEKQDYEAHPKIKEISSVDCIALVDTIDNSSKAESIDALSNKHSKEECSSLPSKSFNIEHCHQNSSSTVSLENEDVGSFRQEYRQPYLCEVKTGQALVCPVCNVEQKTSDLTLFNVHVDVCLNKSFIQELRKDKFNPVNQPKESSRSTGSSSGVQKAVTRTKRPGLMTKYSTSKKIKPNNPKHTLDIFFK
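Activity was followed as the change in fluorescence between reads at 0 and 10 min after starting the reaction with 50 nM substrate. Beforehand, 10 nM polymerase had been preincubated with compound for 15 min at room temperature.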
Pol beta inh: blocks human DNA polymerase beta activity. P06746. Pol beta primer extension/strand displacement, fluorescence kinetic. Potency, µM (highest dose often 114 µM), for inactives: top-dose activity change, negative = inhibition, most hits filed as inhibitors. 340,000 tested, 1.3% active. AID 485314; also: % is scaled to controls: 0 for no effect and ±100 for the full control effect
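Reaction started by 50 nM substrate onto compound-treated Pol beta (10 nM, 15 min preincubation, room temperature); plates read at 0 min and 10 min. Normalized concentration-effect data fitted by four-parameter Hill equation.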
FEN1 inhibitor: blocks human flap endonuclease 1; P39748; AID 588795; Potency, µM (highest dose often 114 µM), inactives show top-dose activity change, negative = inhibition, usual class: inhibitors; 390,000 tested, 0.35% active; Recombinant FEN1 flap cleavage, fluorescence, 15 min; also: % is scaled to controls: 0 for no effect and ±100 for the full control effect; nearly all actives have a fitted effect of over 65% in size
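Potency values derive from four-parameter Hill fits of normalized qHTS data. The reaction used 10 nM FEN1 preincubated 15 min at room temperature with compound, then 50 nM DNA substrate, read at 0 and 15 min.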
Pol eta inh: inhibitors of human DNA polymerase eta; Q9Y253; recombinant Pol eta, fluorescent DNA replication assay; Potency, µM (top dose mostly 114 µM), inactives show at the top dose activity change, negative = inhibition, usual class: inhibitors; 390,000 tested, 1.2% active; AID 588591; also: % is scaled to controls: 0 for no effect and ±100 for the full control effect
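Pol eta (10 nM) was preincubated with compounds for 15 min at room temperature, after which fluorescent replication substrate (50 nM final) was added to start the reaction. Fluorescence was read kinetically at 0 and 10 min.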
POLI inh: DNA polymerase iota (human) inhibition; Pol iota fluorescent replication assay, 10 min; Potency, µM (titrated, usually from 115 µM), for the others: at the highest dose activity, negative = inhibition, actives largely listed as inhibitors; 390,000 tested, 1% active; AID 588590
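Fluorescent replication assay read twice, at 0 min and 10 min after adding 50 nM (final) substrate. Enzyme (10 nM) and compounds were first incubated 15 min at room temperature; enzyme-free buffer wells were negative controls.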
WRN helicase inh: blocks human WRN helicase; WRN helicase unwinding, fluorescent forked duplex, kinetic; Potency, µM (top dose mostly 114 µM), inactives show top-dose activity change, negative = inhibition, usual class: inhibitors; 360,000 tested, 0.46% active; Q14191; also: % is scaled to controls: 0 for no effect and ±100 for the full control effect; nearly all actives have a fitted effect of over 55% in size
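Kinetic red-fluorescence monitoring (525/598 nm) tracks WRN helicase activity after 100 nM fluorophore-quencher forked duplex and 2 mM ATP are added to 20 nM enzyme pretreated 15 min at room temperature with compound.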
* marks the source's active call; other numbers are inactive results; [ ] = another dose, or the depositor's remark. The list is not random: actives were taken first. Their share in the collection is about 2.4%. Calls follow the shape of the dose curve; as a rule, active = well fitted curve in the direction sought with a large enough effect; inconclusive = small, poorly fitted or top-dose-only effect, or another doubt; inactive = no such curve, though single readings can be large; an effect the other way counts as inactive or inconclusive. Potency is read from the fitted curve at half-maximal effect.

What do the screens show for `COc1cccc(CNC(=O)c2ccc(CS(=O)Cc3ccc(Cl)cc3)o2)c1` (configuration not stated)?
Pol kappa inh: -5.7%; Pol beta inh: 10.2%; FEN1 inhibitor: 8.6%; Pol eta inh: -19.6%; POLI inh: 32.1%

How did C=C1C=C(C(F)F)n2ncc(C(=O)Nc3ccc(Br)cc3C(F)(F)F)c2N1 do in these assays?
Pol kappa inh: -21.4%; FEN1 inhibitor: -13.4%; POLI inh: 52.3%

How did CCOc1cccc(C(=O)c2ccc(O)c(O)c2O)c1 do in these assays?
Pol kappa inh: 4.47µM*

How did COc1cccc2c(=O)c3cccc(N)c3[nH]c12 do in these assays?
Pol kappa inh: -11.8%; Pol beta inh: 25.1µM*; FEN1 inhibitor: inconclusive; Pol eta inh: inconclusive; POLI inh: -12.2%; WRN helicase inh: inconclusive

How did Fc1ccc(CNc2nc3c(-c4ccc(F)cc4)nnn3c3ccccc23)cc1 do in these assays?
Pol kappa inh: 2.3%; Pol beta inh: 7.4%; FEN1 inhibitor: 2.5%; Pol eta inh: -13.8%; POLI inh: 46.0%

What do the screens show for `C#CCOCCOCCOCCNc1nc(N2CCN(C(=O)CCCCCCCCCCNC(=O)[C@H]([C@@H](C)CC)n3cc(CCCCCN)nn3)CC2)nc(N2CCN(C(=O)CCCCCCCCCCNC(=O)[C@@H]([C@H](C)O)n3cc(C)nn3)CC2)n1`?
Pol kappa inh: inconclusive; FEN1 inhibitor: 56.2µM*; Pol eta inh: inconclusive; POLI inh: inconclusive; WRN helicase inh: 56.2µM*

How did O=C(O)CCc1ccc(-c2ccc(Cl)cc2)n1CC(=O)O do in these assays?
Pol kappa inh: -9.1%; Pol beta inh: inconclusive; FEN1 inhibitor: 3.8%; Pol eta inh: 50.1µM*; POLI inh: inconclusive; WRN helicase inh: -11.7%

What do the screens show for `Cc1ccnc(NS(=O)(=O)c2ccc(NC(=O)Cc3cccs3)cc2)n1`?
Pol kappa inh: 31.6µM*; Pol beta inh: 20µM*; FEN1 inhibitor: inconclusive; Pol eta inh: 2.51µM*; POLI inh: 14.1µM*; WRN helicase inh: 39.8µM*

What do the screens show for `O=C(O)Cc1sc(Nc2cccc3ccccc23)nc1-c1ccc(Cl)cc1`?
Pol kappa inh: -13.1%; Pol beta inh: inconclusive; FEN1 inhibitor: 1.3%; Pol eta inh: 79.4µM*; POLI inh: 178.1%; WRN helicase inh: -19.3%[11.6 µM]

Results for CCOC(=O)c1cn2ccc(C)cc2n1 ?
Pol kappa inh: -5.8%; Pol beta inh: inconclusive; FEN1 inhibitor: 2.8%; Pol eta inh: -16.6%; POLI inh: 11.7%; WRN helicase inh: 6.2%

Results for CCc1c(O)cc(=O)n(-c2ccccc2)c1-c1ccccc1 ?
Pol kappa inh: -16.3%; Pol beta inh: 22.4µM*; FEN1 inhibitor: inconclusive; Pol eta inh: 31.6µM*; POLI inh: inconclusive; WRN helicase inh: inconclusive

What do the screens show for `Cc1cccc(NC(=O)Cn2nnc(C(=O)NCc3cccs3)c2N)c1C`?
Pol kappa inh: -27.2%; Pol beta inh: 0.2%; FEN1 inhibitor: 0.6%; Pol eta inh: -9.8%; POLI inh: 6.4%; WRN helicase inh: -11.5%

What do the screens show for `CCc1ccc2oc(-c3cc(NC(=O)COc4ccc(C)cc4)ccc3O)nc2c1`?
Pol kappa inh: 4.2%; FEN1 inhibitor: 11.5%; POLI inh: 13.9%

What do the screens show for `CCCCC(=O)Nc1sc2c(c1-c1nc3ccccc3s1)CCN(C(C)=O)C2`?
Pol beta inh: -1.5%

What do the screens show for `O=C(/C=C/c1c(Cl)cccc1Cl)N1CCOCC1`?
Pol kappa inh: -12.5%; Pol beta inh: 28.2%; FEN1 inhibitor: 20.5%; Pol eta inh: -3.5%; POLI inh: 19.4%; WRN helicase inh: 1.1%

How did Nc1cccc(/C=C/c2ccnc3ccccc23)c1 do in these assays?
Pol kappa inh: -18.3%; FEN1 inhibitor: -15.5%; POLI inh: 24.2%

Results for Cc1ccc2c(c1)c1ccc3c(c1n2C)C(=O)C=CC3=O ?
Pol kappa inh: -19.0%; Pol beta inh: 1.2%; FEN1 inhibitor: -19.2%; Pol eta inh: -17.3%; POLI inh: inconclusive; WRN helicase inh: -16.2%

How did C[C@H]1O[C@@H](n2cc(F)c(=O)[nH]c2=O)[C@H](O)[C@H]1O do in these assays?
Pol kappa inh: -1.2%[60.1 µM]; FEN1 inhibitor: 7.0%[57.1 µM]

Results for CCOCCCNCc1ccc(OC)cc1 ?
Pol kappa inh: -5.7%; Pol beta inh: 1.2%; FEN1 inhibitor: -7.0%; Pol eta inh: -10.7%; POLI inh: 9.0%; WRN helicase inh: -0.6%

How did COc1ccc2c(c1)c1ccc3c(c1n2C)C(=O)C=CC3=O do in these assays?
Pol kappa inh: 3.4%; Pol beta inh: 19.3%; FEN1 inhibitor: inconclusive; Pol eta inh: -4.2%; POLI inh: 17.8µM*; WRN helicase inh: -15.9%

Results for Cc1nc2c(=O)[nH]c(=S)n(C)c2nc1C ?
Pol kappa inh: -16.4%; Pol beta inh: 56.3%; FEN1 inhibitor: inconclusive; Pol eta inh: 4.0%; POLI inh: inconclusive; WRN helicase inh: 56.2µM*

Results for CN(C)CC(CCC(CN(C)C)C(=O)c1ccccc1)C(=O)c1ccccc1 (configuration not stated) ?
Pol kappa inh: -3.3%; Pol beta inh: 0.3%; FEN1 inhibitor: -12.9%; Pol eta inh: -5.4%; POLI inh: 22.4µM*; WRN helicase inh: inconclusive

What do the screens show for `Cc1ccc(C2=NN=C(NC(=O)CSc3nnc4c5ccccc5n(C)c4n3)SC2)cc1`?
Pol kappa inh: -6.5%; Pol beta inh: 35.5µM*; FEN1 inhibitor: 2.9%; Pol eta inh: inconclusive; POLI inh: -17.0%; WRN helicase inh: -16.2%

What do the screens show for `COc1ccc(-c2nc(CSc3nncn4c3cc3occc34)c(C)o2)cc1`?
Pol kappa inh: inconclusive; Pol beta inh: 3.55µM*; FEN1 inhibitor: 7.5%; Pol eta inh: -14.3%; POLI inh: inconclusive

How did Nc1ccc2c(c1)C=C/C2=C\c1ccccc1 do in these assays?
Pol kappa inh: -21.1%; FEN1 inhibitor: inconclusive; POLI inh: -8.9%

What do the screens show for `CCCCN(CC)C(=O)c1ccc2c(c1)NC(=O)c1ccccc1S2`?
Pol kappa inh: 9.0%; Pol beta inh: 24.0%; FEN1 inhibitor: -24.0%; Pol eta inh: -16.4%; POLI inh: 10.3%

What do the screens show for `Cc1ccc(/C=N/NS(=O)(=O)c2ccc([N+](=O)[O-])cc2)o1`?
Pol kappa inh: -11.6%; Pol beta inh: -13.2%; FEN1 inhibitor: 2.9%; Pol eta inh: -7.7%; POLI inh: 1.5%; WRN helicase inh: -22.8%

Results for CCOC(=O)C1=C(C)N(C)C(=O)NC1c1cc2c(cc1[N+](=O)[O-])OCO2 (configuration not stated) ?
Pol kappa inh: inconclusive; Pol beta inh: 17.8µM*; FEN1 inhibitor: -5.5%; Pol eta inh: -14.1%; POLI inh: 2.82µM*; WRN helicase inh: 0.6%

Bioassay records from PubChem.
